The whole screen tested about 360,000 compounds, of which about 8,200 (2.3%) were called active. What follows is part of a selection rich in actives, with near analogues and random picks from the rest. Values without a mark were called inactive. Rule as the data show it: active = inhibition above about 27%; inactive = the rest.
Each compound was assayed against Fructose-bisphosphate aldolase (Mycobacterium tuberculosis (strain ATCC 25618 / H37Rv)) (UniProt P9WQA3) (assay: M. tuberculosis aldolase activity blockers – biochemical, fluorescence, strain H37Rv, primary screen (AID 588726;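 also: 0% = vehicle and 100% = reference inhibitor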)). Settings: purified M. tuberculosis FBA, fluorescence read-out, at 1 µM, hits give high values.
Chain of Fructose-bisphosphate aldolase (Mycobacterium tuberculosis (strain ATCC 25618 / H37Rv)) (P9WQA3 whole entry, looked up): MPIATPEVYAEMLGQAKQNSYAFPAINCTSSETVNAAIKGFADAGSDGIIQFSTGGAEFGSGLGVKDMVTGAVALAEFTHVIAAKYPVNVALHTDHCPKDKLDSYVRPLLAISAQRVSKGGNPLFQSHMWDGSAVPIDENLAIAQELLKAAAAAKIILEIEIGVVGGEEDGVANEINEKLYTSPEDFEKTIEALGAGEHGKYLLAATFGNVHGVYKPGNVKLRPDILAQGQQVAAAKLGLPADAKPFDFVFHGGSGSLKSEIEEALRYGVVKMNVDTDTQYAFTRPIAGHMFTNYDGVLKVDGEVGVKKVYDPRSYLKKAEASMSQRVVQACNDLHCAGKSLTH
Compound CCc1nn(CC(=O)N2CCN(CC)CC2)c(=O)c2cccn12 has an inhibition of 2.42%.
With O=C1C2C3C=CC(C3)C2C(=O)N1c1ccc(S(=O)(=O)Nc2nccs2)cc1 (configuration not stated) the inhibition was -2.35%.
In the case of CCN(C(=O)Cc1c(C(=O)O)n(CC)c2ccccc12)c1ccccc1C, the inhibition is reported as 0.97%.
CCCC1NC(=S)NC(C)=C1C(C)=O (configuration not stated) showed an inhibition of 2.16%.
CC(=O)N1C(=O)/C(=C2\SC(=S)N(NC(=O)c3ccc(O)cc3)C2=O)c2ccccc21 was tested, and the inhibition was 31.8% (active).
With Cc1ccc(C=O)c([B-](F)(F)F)c1 the inhibition was 2.07%.
COC(=O)c1c(NC(=O)CN2C(=O)NC(CCc3ccccc3)C2=O)sc2c1CCCCC2 (configuration not stated) gave an inhibition of -0.99%.
With Cn1c(=O)c2cc(NC(=O)NCCc3cccs3)ccc2n1Cc1cccc(C(F)(F)F)c1 the inhibition was 141% (active).
For O=C(NC1CC2CCCC(C1)N2C(=O)N1CCCCC1)C1CCCCC1 (configuration not stated), the inhibition was 2.38%.
With COc1ccc2[nH]c3c(=O)n(Cc4ccco4)cnc3c2c1 the inhibition was 97.5% (active).
CCOC(=O)c1cc2cc(C)ccc2[nH]1 was tested, and the inhibition was 31.8% (active).
In the case of CCCSc1nc(NCc2ccco2)c2c3c(sc2n1)COC(C)(CC)C3 (configuration not stated), the inhibition is reported as 2.94%.
Work on CCNC(=O)CC1C(=O)N(c2ccc(F)cc2)C(=O)N1Cc1cccs1 (configuration not stated) yielded an inhibition of -3.21%.
In the case of O=C(COc1ccc(-c2ccccc2)cc1)NN=C1CCCC1, the inhibition is reported as 4.25%.
Cc1ccccc1C(=O)N1CCC(C(=O)Nc2ccc(S(=O)(=O)N(C)C(C)C)cc2)CC1 gave an inhibition of 1.27%.
For CCNC(=S)N(CCN(CC)CC)Cc1cc2cc3c(cc2[nH]c1=O)OCCO3, the inhibition was 22%.
O=C1c2ccccc2C(c2nc3ccccc3[nH]2)N1c1ccccc1 (configuration not stated) showed an inhibition of 0.93%.
With CCCn1c(=O)c(-c2ccccc2)c(O)c2ccccc21 the inhibition was 35.6% (active).
For CN(C(=O)CSc1nnc(N)s1)c1c(N)n(Cc2ccccc2)c(=O)[nH]c1=O, the inhibition was 1.14%.
Cc1noc(C)c1C(=O)OCC(=O)N1CCN(S(=O)(=O)c2ccc3ccccc3c2)CC1 showed an inhibition of 3.46%.
With CCN1CCN(C(=O)CN(C)S(=O)(=O)c2ccc(OC)cc2)CC1 the inhibition was -1.71%.
In the case of NS(=O)(=O)c1ccc2nc(NC(=O)C3=COCCO3)sc2c1, the inhibition is reported as 1.72%.
Cn1ncc(N2CCN(S(=O)(=O)c3ccc(Br)cc3)CC2)c(Cl)c1=O was tested, and the inhibition was -2.21%.
CCCCCCCCCCCCN1[C@@H](CC(C)=O)c2cc(F)cc(F)c2S1(=O)=O gave an inhibition of -2.16%.
For CCCn1c(=O)c(C(=O)Nc2cc(C)ccn2)c(O)c2ccccc21, the inhibition was 1.3%.
In the case of COc1ccc(C)cc1NC(=O)c1cc(-c2ccccc2)nc2c1cnn2C(C)C, the inhibition is reported as 1.87%.
Compound Cc1nn2c(=O)cc(COC(=O)c3ccc(NC(=O)C(C)(C)C)cc3)nc2s1 has an inhibition of -0.5%.
COC(=O)c1ccccc1NC(=O)CN(Cc1ccccc1)S(C)(=O)=O gave an inhibition of 5.21%.
Cc1cc(C)cc(NC(=O)CSCc2cnn(-c3ccccc3)c2-n2cccc2)c1 gave an inhibition of -1.78%.
C=CCOc1cccc(C2NC(=O)c3ccccc3O2)c1 (configuration not stated) was tested, and the inhibition was 5.49%.
With CNc1nc(-c2ccccc2)cc(-c2ccccc2)n1 the inhibition was 29.2% (active).
With O=C(Nc1nccs1)C1CCCN1S(=O)(=O)c1cccc2cccnc12 (configuration not stated) the inhibition was -1.37%.
COC(=O)c1cc2n(n1)CCCNC2=O was tested, and the inhibition was 3.15%.
For O=C(O)c1cccnc1Sc1ncnc2sc3c(c12)CCC3, the inhibition was 53.6% (active).
Compound COc1ccc(NC(=O)CSc2ncnc3[nH]ncc23)cc1 has an inhibition of 1.84%.
In the case of Cc1ccc(NC(=O)CSc2nnc(CNC(=O)c3ccccc3F)o2)cc1, the inhibition is reported as 0.75%.
Work on CCOC(=O)c1cc2cc(-c3c(C(=O)OCC)oc4cc(O)cc(O)c4c3=O)ccc2o1 yielded an inhibition of 0.2%.
CC(NCCc1ccc(S(N)(=O)=O)cc1)C(=O)NCc1ccccc1 (configuration not stated) was tested, and the inhibition was 0.46%.
COc1cccc(CN2CCC(C(=O)NC(c3ccc4c(c3)OCO4)c3ccccn3)CC2)c1 (configuration not stated) was tested, and the inhibition was 0.6%.
Work on CCCCNC(=O)c1ccccc1NC(=O)C1=C(C)OCCS1 yielded an inhibition of 1.28%.
In the case of CCOC(=O)Cc1c(C)nc2c(C#N)c(C)nn2c1C, the inhibition is reported as 46.4% (active).
Work on Cc1nc2ccccc2nc1CC(O)(c1ccccc1)c1ccccc1 yielded an inhibition of 0.56%.
For CCN(CC(=O)NCc1cccs1)c1nnnn1-c1ccccc1, the inhibition was -0.27%.
Work on Cc1ccc(S(=O)Cc2ccc(C(=O)N3CCN(C4CCCCC4)CC3)o2)cc1 (configuration not stated) yielded an inhibition of 1.16%.
Work on O=c1[nH]c2ccccc2n2c(-c3ccccc3)nnc12 yielded an inhibition of 4.09%.
Work on CCC(=O)Nc1ccc(-c2ccc(N3CCCCC3)nn2)cc1 yielded an inhibition of 4.9%.
For Cc1ccc(NC(=O)c2cccnc2C(=O)Nc2ccc(C)cc2)cc1, the inhibition was 4.35%.
With C=CCC1(C(=O)N(C)Cc2ccccc2)CCN(C(=O)OC(C)(C)C)CC1 the inhibition was -0.41%.
For N#CC(C#N)=CN=c1ccn(Cc2ccc(Cl)cc2Cl)cc1, the inhibition was -0.58%.
In the case of Cc1sc2nc(SCCO)n(-c3ccccc3)c(=O)c2c1C, the inhibition is reported as 1.67%.
CN1CCn2cnc(C(=O)NCC(=O)OC(C)(C)C)c2C1=O was tested, and the inhibition was -1.37%.
Compound CSCC[C@H](NC(=O)N1CCn2c1nc1ccccc12)C(=O)NC1CCCCC1 has an inhibition of -1.03%.
In the case of CCc1c(C)nc2cc(-c3cccs3)[nH]n2c1=O, the inhibition is reported as 27.4% (active).
Cc1oc(C(N)=O)cc1COc1ccc(C(N)=O)cc1 gave an inhibition of 3.54%.
In the case of COC(=O)c1ccccc1NC(=O)C1CC(=O)N(c2ccc(OC)cc2)C1 (configuration not stated), the inhibition is reported as 2.12%.
In the case of O=c1[nH]cnc(O)c1C(c1ccc(F)cc1)c1c(O)nc[nH]c1=O, the inhibition is reported as 1.39%.
COc1ccc(CCNc2ncnc3c2nnn3Cc2ccccc2)cc1 gave an inhibition of 0.68%.
NC(=O)Cc1ccc2sc(-c3ccccc3)nc2c1 showed an inhibition of 5.06%.
In the case of COc1ccccc1-c1sc2ccccc2c1C#CC1(O)CCCCC1, the inhibition is reported as 6.51%.
With CCCOc1ccc2c3c(c(=O)oc2c1OCCC)CCC3 the inhibition was 16%.
COc1ccc(-c2ccc(C(=O)NC(C)C)c3occc23)c(C)c1 was tested, and the inhibition was 69.8% (active).
CC(=O)Nc1ccc2nc(NC(=O)CS(=O)(=O)c3ccc(F)cc3)sc2c1 showed an inhibition of 1.63%.
N#Cc1ccccc1S(=O)(=O)N1CCN(Cc2c(O)ccc3ccccc23)CC1 was tested, and the inhibition was 2.66%.
For COC(=O)[C@H]1C[C@H](OC(=O)NCc2ccccc2)[C@@]2(O)CN(S(=O)(=O)c3ccc(C)cc3)CC2[C@H]1C(=O)OC (some centres not stated), the inhibition was 0.56%.
O=C(COC(=O)/C=C/c1ccc(Cl)cc1)NC1CCS(=O)(=O)C1 (configuration not stated) was tested, and the inhibition was -2.05%.
Compound O=C(NCc1cccs1)c1cc(-c2ccccn2)nc2ccc(Br)cc12 has an inhibition of 1.48%.
With CCOc1ccccc1N(CC(=O)NC1CCCCC1)C(=O)CCCC(=O)Nc1ccccn1 the inhibition was -0.58%.
With Fc1ccc(CSc2nnc(-c3cc4c(s3)-c3ccccc3CC4)o2)cc1 the inhibition was 154% (active).
With c1ccc2c(NC3C4CC5CC(C4)CC3C5)nc(N3CCOCC3)nc2c1 (configuration not stated) the inhibition was 37.7% (active).
In the case of CC(=O)c1cnn(-c2cc(Oc3ccc(F)cc3)ncn2)c1C, the inhibition is reported as 2.98%.
With CCc1c(C)nc2cc(C)[nH]n2c1=O the inhibition was 27.9% (active).
CN(Cc1ccc(C(F)(F)F)cc1)C(=O)[C@H]1O[C@@H](n2cnc3c(N)ncnc32)[C@H](O)[C@@H]1O was tested, and the inhibition was -0.98%.
Compound N/C(=N\OC(=O)CCn1cccc(C(F)(F)F)c1=O)c1ccc(OC(F)(F)F)cc1 has an inhibition of 1.82%.
CSCC(=O)N1CCCC(C(=O)c2cc(F)ccc2F)C1 (configuration not stated) was tested, and the inhibition was -1.12%.
For COc1ccc2sc(-c3ccc(N(C)C)cc3)c(-c3ccc4cc[nH]c4c3)c2c1, the inhibition was 41% (active).
COc1cc(Cn2c3ccc(NC(=O)CC(C)c4ccccc4)cc3c(=O)n2C)ccc1F (configuration not stated) was tested, and the inhibition was 146% (active).
Compound Cc1cc(=O)oc2cc(OCC3CC(c4ccccc4Cl)=NO3)ccc12 (configuration not stated) has an inhibition of 9.86%.
O=C(NNc1c2ccccc2nc2ccccc12)c1cc2ccccc2cc1O showed an inhibition of -10.4%.
Work on O=C(NCc1ccco1)c1sc2cccc(F)c2c1Cl yielded an inhibition of 5.05%.
In the case of Cc1ccn2c(c1)nc(=O)c1cc(S(=O)(=O)N3CCC(C)CC3)ccc12, the inhibition is reported as 29.3% (active).
Work on COc1ccc(-n2c(SCC(=O)Nc3ccc4c(c3)OCO4)nnc2C(C)N2CCCCC2)cc1 (configuration not stated) yielded an inhibition of 0.95%.
Compound Cc1nc(=O)c(-c2ccccc2)c(C)n1-c1ccc(Br)cc1 has an inhibition of 2.14%.
Compound CSc1ccc(/C=N/N2CCN(Cc3ccccc3Cl)CC2)cc1 has an inhibition of -4.01%.
In the case of CC[C@@H](C)[C@H](NC(=O)CCc1c(C)c2cc3c4c(oc3c(C)c2oc1=O)CCCC4)C(=O)O, the inhibition is reported as 27.5% (active).
O=C1C=C(c2ccccc2)CCC1 gave an inhibition of 3.76%.
COc1ccc(C2CC(=O)NC(=O)C2)cc1 gave an inhibition of 0.31%.
CC(=O)C1=C(C)NC(C)=C(C(C)=O)C1c1cn(-c2ccccc2)nc1-c1cccs1 showed an inhibition of 0.45%.
For COc1ccc2c(c1)CC[C@@H]1[C@@H]2CC[C@]2(C)C(=O)CC[C@@H]12, the inhibition was 0.88%.
CCCC(C)n1[nH]c(=O)c2c(C)cc(C)nc21 (configuration not stated) gave an inhibition of 4.12%.
Cc1noc(C)c1CCC(=O)O gave an inhibition of 1.72%.
CN(C(=O)c1cc2c(=O)n3ccccc3nc2s1)C1CCCCC1 was tested, and the inhibition was 94.8% (active).
In the case of CCCCn1c(-c2cccc(C)c2)nc2cc3[nH]c(=O)c(C(C)C)nc3cc21, the inhibition is reported as 87.6% (active).

Source: PubChem BioAssay AID588726 (The Scripps Research Institute Molecular Screening Center, 2011)
